Experimental data reported in the supplement of paper PMC11060735.
± gives the standard deviation of the averaged measurements. Whole data set: some 1,800 compounds, median “GFP- (p16Ink4a-) cell count relative to negative-control wells” near 0.99, cut for the lowest 2% near 0.5. The entries come from a sample that favours the lowest values as a whole.

Test system: mouse p16Ink4a+/- lung fibroblasts (INKBRITE, bleomycin-injured)
Experiment: GFP- (p16Ink4a-) cell count relative to negative-control wells (fold of vehicle); higher = more p16Ink4a- cells surviving
Settings: 1 µM; 3 days

**Q.** CCOC(=O)[C@H](CCc1ccccc1)N[C@@H](C)C(=O)N1Cc2cc(OC)c(OC)cc2C[C@H]1C(=O)O [Moexipril] was tested. Which GFP- did it give?
**A.** 0.982

**Q.** CCOc1ccn(-c2ccc(F)cc2)c(=O)c1C(=O)Nc1ccc(Oc2ccnc(N)c2Cl)c(F)c1 was tested. Which GFP- did it give?
**A.** 0.736

**Q.** How did the GFP- turn out when CC(=O)O[C@@]12CO[C@@H]1C[C@H](O)[C@@]1(C)C(=O)[C@H](O)C3=C(C)[C@@H](OC(=O)[C@H](O)[C@@H](NC(=O)OC(C)(C)C)c4ccccc4)C[C@@](O)([C@@H](OC(=O)c4ccccc4)[C@H]21)C3(C)C [Docetaxel] was run?
**A.** 0.447

**Q.** How did the GFP- turn out when Cc1c(C(=O)NN2CCCCC2)nn(-c2ccc(Cl)cc2Cl)c1-c1ccc(I)cc1 was run?
**A.** 1.06

**Q.** How did the GFP- turn out when CN(C)c1ccc(C(=C2C=CC(=[N+](C)C)C=C2)c2ccc(N(C)C)cc2)cc1 [Gentian Violet] was run?
**A.** 0.494

**Q.** With CN1CCC(NC(=O)c2cc(-c3c(O)cc(O)cc3Oc3ccc([N+](=O)[O-])cc3)on2)CC1 as the compound, how does the GFP- read?
**A.** 1.03

**Q.** With Cn1c(=O)cc(N2CCC[C@@H](N)C2)n(Cc2ccccc2C#N)c1=O [Alogliptin] as the compound, how does the GFP- read?
**A.** 0.943

**Q.** For CC(=O)/N=c1/sc(S(N)(=O)=O)nn1C [Methazolamide], which GFP- is on record?
**A.** 1.16

**Q.** For Cc1cc(NC(=O)Nc2ccc(N(C)C)cc2)c2cc(F)cc(F)c2n1, which GFP- is on record?
**A.** 1.15

**Q.** Which GFP- does the source give for C[C@@H](CN1CC(=O)NC(=O)C1)N1CC(=O)NC(=O)C1 [Dexrazoxane] here?
**A.** 0.899

**Q.** With FC(F)c1nc2ccccc2n1-c1nc(N2CCOCC2)nc(N2CCOCC2)n1 as the compound, how does the GFP- read?
**A.** 0.711

**Q.** How did the GFP- turn out when O=C(NCc1ccccc1)c1csc(Nc2ccncn2)n1 [Thiazovivin] was run?
**A.** 1.04

**Q.** For C#Cc1cccc(Nc2ncnc3cc(OC)c(OCCCCCCC(=O)NO)cc23)c1, which GFP- is on record?
**A.** 1.01 ± 0.091

**Q.** For COCCO/C(O)=C1\C(C)=NC(C)=C(C(=O)OC(C)C)C1c1cccc([N+](=O)[O-])c1 (stereo not drawn) [Nimodipine], which GFP- is on record?
**A.** 1.06

**Q.** For CCn1cc(-c2ccnc3[nH]c(-c4cccc(CN(C)C)c4)cc23)c(-c2ccc(NC(=O)N(C)C)cc2)n1, which GFP- is on record?
**A.** 0.658 ± 0.17

**Q.** With O=S(=O)(c1ccccc1)N(CC(F)(F)F)c1ccc(C(O)(C(F)(F)F)C(F)(F)F)cc1 as the compound, how does the GFP- read?
**A.** 0.972

**Q.** Which GFP- does the source give for COC(=O)[C@H]1[C@H]2C[C@@H]3c4[nH]c5cc(OC)ccc5c4CCN3C[C@H]2C[C@@H](OC(=O)c2cc(OC)c(OC)c(OC)c2)[C@@H]1OC [Reserpine] here?
**A.** 0.806

**Q.** Which GFP- does the source give for Cc1ccc(-n2sc(=O)n(Cc3ccc(F)cc3)c2=O)cc1 here?
**A.** 1.1

**Q.** CC(=O)O[C@]1(C(C)=O)CC[C@H]2[C@@H]3C=C(Cl)C4=CC(=O)[C@@H]5C[C@@H]5[C@]4(C)[C@H]3CC[C@@]21C [Cyproterone Acetate] was tested. Which GFP- did it give?
**A.** 1.14

**Q.** For CC(C)=CCC[C@](C)(O[C@@H]1O[C@H](CO[C@@H]2OC[C@@H](O)[C@H](O)[C@H]2O)[C@@H](O)[C@H](O)[C@H]1O)[C@H]1CC[C@]2(C)[C@@H]1[C@H](O)C[C@@H]1[C@@]3(C)CC[C@H](O[C@@H]4O[C@H](CO)[C@@H](O)[C@H](O)[C@H]4O)C(C)(C)[C@@H]3CC[C@]12C [Gynostemma Extract], which GFP- is on record?
**A.** 1.07

**Q.** For COC(=O)[C@H](Cc1ccccc1)NC(=O)[C@@H](N)CC(=O)O [Aspartame], which GFP- is on record?
**A.** 0.966

**Q.** C=CCc1ccc(O)c(-c2cc(CC=C)ccc2O)c1 [Magnolol] was tested. Which GFP- did it give?
**A.** 0.993

**Q.** How did the GFP- turn out when Cn1cc(-c2ccc3ncc(Cc4ccc5ncccc5c4)n3n2)cn1 was run?
**A.** 1.01

**Q.** Which GFP- does the source give for CC(C)CN(C[C@@H](O)[C@H](Cc1ccccc1)NC(=O)O[C@H]1CCOC1)S(=O)(=O)c1ccc(N)cc1 [Amprenavir] here?
**A.** 1.01

**Q.** For CC(C)N(CCCNC(=O)Nc1ccc(C(C)(C)C)cc1)C[C@H]1O[C@@H](n2cc(Br)c3c(N)ncnc32)[C@H](O)[C@@H]1O, which GFP- is on record?
**A.** 1.01 ± 0.042

**Q.** How did the GFP- turn out when O=C(NOCC(O)CO)c1cc(Br)c(F)c(F)c1Nc1ccc(I)cc1F (stereo not drawn) was run?
**A.** 0.818

**Q.** For NS(=O)(=O)c1cc2c(cc1Cl)NCNS2(=O)=O [Hydrochlorothiazide], which GFP- is on record?
**A.** 1.06

**Q.** COc1ccc(C(C)=O)c(O)c1 [Paeonol] was tested. Which GFP- did it give?
**A.** 1.18

**Q.** Which GFP- does the source give for C[C@@H]1O[C@@H](O[C@H]2[C@H](Oc3cc(O)c4c(c3)O[C@H](c3ccc(O)cc3)CC4=O)O[C@H](CO)[C@@H](O)[C@@H]2O)[C@H](O)[C@H](O)[C@H]1O [Naringin] here?
**A.** 1.1

**Q.** Which GFP- does the source give for C=CCc1ccc(O)c(-c2ccc(O)c(CC=C)c2)c1 [Honokiol] here?
**A.** 0.883

**Q.** With COc1cccc2c1C(=O)c1c(O)c3c(c(O)c1C2=O)C[C@@](O)(C(C)=O)C[C@@H]3O[C@H]1C[C@H](N)[C@H](O)[C@H](C)O1 [Daunorubicin] as the compound, how does the GFP- read?
**A.** 0.754

**Q.** With C[C@]12C=CC(=O)C=C1CC[C@H]1[C@@H]3C[C@@H](O)[C@](O)(C(=O)CO)[C@@]3(C)C[C@H](O)[C@@]12F [Triamcinolone] as the compound, how does the GFP- read?
**A.** 0.986

**Q.** How did the GFP- turn out when C[C@]12CC[C@@H]3c4ccc(O)cc4C[C@@H](CCCCCCCCCS(=O)CCCC(F)(F)C(F)(F)F)[C@H]3[C@@H]1CC[C@@H]2O (stereo partly drawn) [Fulvestrant] was run?
**A.** 1.15

**Q.** CCN(CC)CCCCNc1ncc2cc(-c3cc(OC)cc(OC)c3)c(NC(=O)NC(C)(C)C)nc2n1 was tested. Which GFP- did it give?
**A.** 0.935

**Q.** With Cc1cc(=O)oc2cc(O)ccc12 [7-hydroxy-4-methyl-2H-chromen-2-one] as the compound, how does the GFP- read?
**A.** 1.08

**Q.** How did the GFP- turn out when CC(C(=O)O)c1ccc2c(c1)CC(=O)c1ccccc1S2 (stereo not drawn) [Zaltoprofen] was run?
**A.** 1.01

**Q.** CO[C@H]1C(=O)[C@]2(C)[C@@H](OC)C[C@H]3OC[C@@]3(OC(C)=O)[C@H]2[C@H](OC(=O)c2ccccc2)[C@]2(O)C[C@H](OC(=O)[C@H](O)[C@@H](NC(=O)OC(C)(C)C)c3ccccc3)C(C)=C1C2(C)C [Cabazitaxel] was tested. Which GFP- did it give?
**A.** 0.558

**Q.** Which GFP- does the source give for C=CC(=O)Nc1ccc2ncnc(Nc3cccc(Br)c3)c2c1 here?
**A.** 0.994

**Q.** CN1CC[C@H](c2c(O)cc(O)c3c(=O)cc(-c4ccccc4Cl)oc23)[C@H](O)C1 [Flavopiridol] was tested. Which GFP- did it give?
**A.** 0.326

**Q.** With CCC(=O)N1CCN(c2ccc(-n3c(=O)ccc4cnc5ccc(-c6cnc7ccccc7c6)cc5c43)cc2C(F)(F)F)CC1 [Torin 1] as the compound, how does the GFP- read?
**A.** 0.571

**Q.** With CC1(C)CCC(c2ccc(Cl)cc2)=C(CN2CCN(c3ccc(C(=O)NS(=O)(=O)c4ccc(N[C@H](CCN5CCOCC5)CSc5ccccc5)c(S(=O)(=O)C(F)(F)F)c4)cc3)CC2)C1 [Navitoclax] as the compound, how does the GFP- read?
**A.** 0.944

**Q.** For C#C[C@]1(O)CC[C@H]2[C@@H]3CCc4cc(OC)ccc4[C@H]3CC[C@@]21C [Mestranol], which GFP- is on record?
**A.** 1.15

**Q.** C[C@@H]1CN(c2c(F)c(N)c3c(=O)c(C(=O)O)cn(C4CC4)c3c2F)C[C@H](C)N1 [Sparfloxacin] was tested. Which GFP- did it give?
**A.** 1.02
